Source: PubChem BioAssay (National Center for Advancing Translational Sciences (NCATS))
SW480 rerep – inducers of DNA re-replication in SW480 colon cancer cells. Potency, µM (highest dose often 46.1 µM), for inactives: at the top dose re-replication activation, usual class: activators. SW480 DNA re-replication, Hoechst DNA content imaging, 48 h. 1.8% of 340,000 active. AID 624297; note: % of control where 0% means no effect; nearly all actives have a fitted effect of over 55% in size
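250 cells/well; 23 nL cpd via pin tool; 48 hr, 37 C, 5% CO2; Hoechst 40 min; imager read of total nuclear intensity, ex 405/em 500-530 nm.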
PTAP TSG101 blk – blocks PTAP/TSG101 interaction to inhibit HIV-1 budding | Potency, µM (titrated, usually from 115 µM), for the others: at the highest dose activity change, negative = inhibition, most hits filed as inhibitors | AID 493005 | Q99816 | 340,000 tested, under 10 active | Fluorescence polarization, FITC-PTAP peptide / Tsg101 binding; active = well fitted inhibition curve with a large enough effect in the main read-out, with a control signal flat, not every such curve was filed as active; inconclusive = small, poorly fitted or top-dose-only effect, or effect the other way, or a change in a side signal; inactive = no such curve, though single readings can be large or run the other way; note: % of control where 0% means no effect
Target sequence (Q99816 whole entry, looked up): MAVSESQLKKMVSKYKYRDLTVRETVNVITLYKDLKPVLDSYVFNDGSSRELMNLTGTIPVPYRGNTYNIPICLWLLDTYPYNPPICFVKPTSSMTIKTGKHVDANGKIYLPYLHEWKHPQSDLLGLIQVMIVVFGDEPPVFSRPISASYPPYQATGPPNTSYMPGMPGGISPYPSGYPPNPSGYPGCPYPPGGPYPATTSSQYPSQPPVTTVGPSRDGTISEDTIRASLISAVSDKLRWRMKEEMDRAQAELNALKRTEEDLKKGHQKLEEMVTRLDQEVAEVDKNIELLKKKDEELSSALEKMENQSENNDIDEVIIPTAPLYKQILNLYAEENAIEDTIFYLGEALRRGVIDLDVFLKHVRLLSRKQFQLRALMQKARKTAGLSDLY
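Tsg101 binding domain (10 uM final) was mixed with compound and a FITC-labeled PTAP peptide (50 nM final) in HEPES pH 7.5 buffer with NaCl, Tween 20, EDTA and TCEP; fluorescence polarization was read after 20 min at r.t.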
KB-3-1 cytotox – kills parental KB-3-1 adenocarcinoma cells; KB-3-1 viability, CellTiter-Glo ATP luminescence, 72 h; Potency, µM (top dose mostly 46.1 µM), usual class: cytotoxic; 1.4% of 400,000 active; AID 1347075; note: % is set by controls: 0 for no effect and ±100 for the full control effect; nearly all actives have a fitted effect of over 60% in size
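Luminescent ATP read-out (CellTiter-Glo) measures survival of drug-naive KB-3-1 cells after 72 h compound exposure at 37 °C. Titration series was screened from lowest to highest concentration, with DMSO vehicle plates as background controls.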
KB-V1 MDR tox – kills drug-selected multidrug resistant KB-V1 cells; KB-V1 MDR cells viability, CellTiter-Glo, 72 h; Potency, µM (top dose mostly 46.1 µM), actives largely listed as cytotoxic; 3.4% of 400,000 active; AID 1347076; note: % is set by controls: 0 for no effect and ±100 for the full control effect; nearly all actives have a fitted effect of over 60% in size
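Cytotoxicity toward P-gp-expressing KB-V1 cells was determined as loss of CellTiter-Glo luminescence after 72 h at 37 degrees C. Compounds were tested in quantitative HTS format across a concentration range, with curves fitted to normalized data.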
RGS4 inhibitor – human RGS4 inhibition; P49798; Transcreener GDP fluorescence polarization, RGS4-accelerated GTP hydrolysis; Potency, µM (highest dose often 114 µM), for the others: at the top dose activity change, negative = inhibition, usual class: inhibitors; 0.039% of 390,000 active; AID 504845; note: % is set by controls: 0 for no effect and ±100 for the full control effect; nearly all actives have a fitted effect of over 75% in size
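MLSMR compounds (23 nl, pin-transferred) preincubated 10 min at room temperature with a 500nM (2x) first reagent, then RGS4 at 900nM (2x) plus Transcreener GDP mix added; fluorescence polarization (620/688 nm) read before and after 90 min at 30 °C.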
MCF10A rerep – induces DNA re-replication in MCF 10a normal breast cells. MCF 10A DNA re-replication, Hoechst nuclear intensity, 48 h. Potency, µM (doses to about 46.1 µM), for inactives: at the highest dose activity, positive = re-replication, usual class: activators. 2.9% of 350,000 active. AID 624296; note: % of control where 0% means no effect; nearly all actives have a fitted effect of over 50% in size
* = called active by the depositor; i = inactive; ? = inconclusive; . = no result shown; [ ] = another dose, or the depositor's remark. A selection: hits, their analogues and other compounds. The true share with any hit is near 6.6%. Unless noted, calls come from the whole dose curve; as a rule, active = well fitted curve in the direction sought with a large enough effect; inconclusive = small, poorly fitted or top-dose-only effect, or another doubt; inactive = no such curve, though single readings can be large; an effect the other way counts as inactive or inconclusive. Potency is the fitted concentration of half-maximal effect.

SMILES	SW480 rerep	PTAP TSG101 blk	KB-3-1 cytotox	KB-V1 MDR tox	RGS4 inhibitor	MCF10A rerep
O=C(CN1CCCC1)Nc1c2c(nc3ccccc13)N(Cc1ccccc1)CC2	-5%	-3%	i	23µM*	-15%	-5%
CC1CCCC(NC(=O)C2COc3ccccc3O2)C1C (centres undefined)	-7%	0%	i	13µM*	-7%	12%
C=C1c2cccc(O)c2C(O)=C2C(=O)[C@@]3(O)C(O)=C(C(N)=O)C(=O)[C@@H](N(C)C)[C@@H]3[C@@H](O)[C@H]12	?	.	.	.	.	-2%[20.6 µM]
O=C1C=C(c2ccccc2)C(=O)N1Nc1ccccc1	?	-2%	?	i	?	?
COc1nc(-c2ccccc2)nc(-c2ccccc2)c1C	6%	-3%	i	i	-40%	23µM*
O=C(Nc1nnc(-c2ccccc2Cl)o1)c1ccco1	12µM*	-1%	i	16µM*	3%	99%
CCCCOc1ccc(C(=O)Nc2ccc3c(c2)CCCN3S(=O)(=O)c2ccc(C)cc2)cc1	.	.	?	?	25%	.
CC(=O)Nc1nc(C)c(-c2csc(Nc3ccc(O)cc3)n2)s1	?	-6%	8.2µM*	i	?	18µM*
CN(C)c1ccc(/C=C/c2cc3ccccc3c[n+]2C)cc1	.	.	0.82µM*	i	.	.
NC(=O)C1CCN(c2ncc(-c3cccc(N4CCCC4)c3)s2)CC1	.	.	i	?	.	.
Cc1ccn2c(Nc3ccccc3C)c(-c3ccccn3)nc2c1	4%	-4%	?	?	-2%[11.4 µM]	?
COc1cccc(NC(=O)CN(C)C(=O)c2cc(-c3ccccc3)nc3ccc(C)cc23)c1	?	-2%	i	i	-29%	?
CN(c1ccc(OCCOc2ccccc2Cl)cc1)S(=O)(=O)c1ccccc1	?	0%	i	16µM*	-10%	20%
CCCCN(CC)C(=O)CSc1nc2n[nH]c(C)c2c(=N)n1-c1cccc(C)c1	?	-10%	i	?	-8%	11%
COCCNS(=O)(=O)c1ccc2c3c(cccc13)C(=O)N2C	2%	0%	i	i	-9%	-4%
Cc1c(NC(=O)c2ccccc2NS(=O)(=O)c2ccc(Br)cc2)c(=O)n(-c2ccccc2)n1C	4%	-11%	i	23µM*	8%	13%
CCCCCCCC/C=C\CCCCCCCC(=O)NCc1ccc(O)c(OC)c1	-4%	.	.	.	18%[56.9 µM]	24µM*
FC(F)Oc1ccc(NC(=S)NNc2ccnc3cc(Cl)ccc23)cc1	12µM*	?	16µM*	?	?	?
CCc1ccc(NC(=O)C2CCN(c3nnc(-n4c(C)ccc4C)s3)CC2)cc1	.	.	.	.	29%	.
CCC1CSC(Nc2ccc(C(=O)/C=C/c3cccc(C)c3)cc2)=N1 (centres undefined)	?	4%	?	i	-15%[11.4 µM]	16µM*
CCOC(=O)c1ccc2c(c1)nc(SCC(=O)c1cc3ccccc3o1)n2CC	-1%	6%	i	18µM*	-29%	?
CC1CN(CCOc2ccccc2-c2ccccc2)CC(C)O1 (centres undefined)	-3%	-4%	?	21µM*	10%	21%
COc1cccc(CNC(=O)c2cnc(N3CCCC3)nc2C)c1	.	.	i	i	5%	.
COC1(OC)C(/C=C/c2ccc(C)cc2)C(C#N)(C#N)C1(OC)OC (centres undefined)	?	-4%	?	i	20%[11.4 µM]	18µM*
CCOC(CNC(=O)c1cc(C)nn1-c1ccccc1)OCC	-13%	-1%	i	i	-2%	1%
CC(=O)c1c(C)[nH]c(C(=O)NNC(=O)COc2cc(C)ccc2C(C)C)c1C	?	1%	i	i	10%	1%
O=C(N/N=C/c1cc([N+](=O)[O-])ccc1O)C12CC3CC(CC(C3)C1)C2	?	-3%	?	i	11%	7.3µM*
